# In PubChem BioAssay (NCATS):
# Results filed as inconclusive are left out. Entries that show only a call come without a potency. Active and inactive are the calls of the source. Calls come from the whole dose curve; as a rule, active = well fitted cell-killing curve with a large enough effect; inconclusive = small, poorly fitted or top-dose-only effect, or effect the other way; inactive = flat fitted curve, though single readings scatter.
# Assay: qHTS of pediatric cancer cell lines to identify multiple opportunities for drug repurposing: Confirmatory screen for Rh18 cells (AID 1347125); note: nearly all actives have a fitted effect of over 55% in size
# Details: Rh18 rhabdomyosarcoma cells, viability; series mostly up to 45.9 µM
# Excerpt: Drug repurposing or repositioning has been offered as a strategy for drug development in oncology programs. This approach has special potential for childhood cancers and other rare or orphan diseases, where the expected return on new drug development has been a disincentive to pharmaceuticals.
# In this project we exploit the poly-pharmacology of drugs to discover new indications via phenotypic screening of a panel of 19 well-characterized cell lines derived from solid tumors seen in children and adolescents. The goal is to identify approved drugs with previously unrecognized anticancer properties that has the potential to reveal new mechanisms and biological processes involved in carcinogenesis or drug resistance. We employed a titration-based paradigm (quantitative high-throughput screening or qHTS), where all compounds were tested at multiple concentrations for their effect on cell viability. Concentration-response curves (CRCs) were derived directly from the primary screen, and both potency and efficacy values were used to identify compounds with robust bioactivity profiles. We screened the NIH Chemical Genomics Center (NCGC) Pharmaceutical Collection (NPC) and Mechanism Interrogation Plate (MIPE) small molecule collections of approved and investigational compounds against these cell lines; and measured metabolically active cells after 48 hours of compound treatment as a proxy for cell viability.
# Assay Submitter: Nathalia J. Martinez, National Center for Advancing Translational Sciences, National Institutes of Health, Rockville, MD, USA; email: natalia.martinez@nih.gov
# [1] Shen, M et al. Quantitative high-throughput phenotypic screening of pediatric cancer cell lines identifies multiple opportunities for drug repurposing. Oncotarget 2017 Dec 19;9(4):4758-4772. PMID 29435139.
# The cells were obtained from University of North Carolina (UNC), Pediatric Preclinical Testing Program (PPT), and Coriell Institute (CI).
# qHTS cell viability assay:
# Cells were assayed in growth media at a density of 500-1,000 cells/well. Five microliters of cells were dispensed into 1,536-well, white, solid-bottom, TC-treated plates (Greiner Bio One) using a multidrop dispenser and incubated at 37 degrees C, 5% CO2, under a humidified atmosphere for 5 hours. Twenty-three nanoliters of compounds and controls (neutral control DMSO or positive control bortezomib at final concentration of 2.3 µM) were subsequently transferred by Kalypsys pintool. For primary screens, the MIPE collection was tested at 11-point dilutions (final concentrations range from 0.78 nM to 46 µM) and the NPC collection at 8-point dilutions (final concentrations range from 0.59 nM to 46 µM). Compounds tested in follow-up screens were assayed at 11-point dilutions. Cells were incubated for 48 hours, followed by addition of 3 µL of CellTiter-Glo (Promega). After a 15 min incubation at room temperature, samples were analyzed for luminescence intensity using a ViewLux High-throughput CCD imager equipped with clear filters.
# Potency is the fitted concentration of half-maximal effect.
row,Structure (SMILES),Potency
1,CC1(C)OC2CC3C4CC(F)C5=CC(=O)C=CC5(C)C4C(O)CC3(C)[C@]2(C(=O)CO)O1 (stereo not given in full),inactive
2,CCOC(=O)[C@H](CCc1ccccc1)N[C@@H](C)C(=O)N1CCCC1C(=O)O (stereo not given in full),13100 nM (active)
3,CN(C)CCN(C)C(=O)c1ccc(NC(=O)Nc2ccc(-c3nc(N4CCOCC4)c4ccn(CC(F)(F)F)c4n3)cc2)cc1,3290 nM (active)
4,CN[C@@H]1CN(c2ccc3c(=O)c(C(=O)O)cn(-c4nccs4)c3n2)C[C@@H]1OC,14400 nM (active)
5,COC1CCC(C(=O)c2ccc3nc4c(cc3c2)CCCO4)CC1 (stereo not given),inactive
6,CCC[C@H](Nc1nc(-c2ccc(NC(=O)NCC)c(OC)c2)ncc1C)c1cccnc1,inactive
7,COc1cc(CNC(=O)CCCCC=CC(C)C)ccc1O,inactive
8,C=CC(=O)Nc1cccc(Sc2nc(Nc3ccc(N4CCN(C)CC4)cc3)ncc2Cl)c1,16500 nM (active)
9,CCNC(=O)c1noc(-c2cc(C(C)C)c(O)cc2O)c1-c1ccc(CN2CCOCC2)cc1,92.8 nM (active)
10,CC(=O)N1CCN(c2ccc(OCc3nn(C)c(C)c3-c3cccc4c(CCCOc5cc(C)c(Cl)c(C)c5)c(C(=O)O)n(Cc5cccnc5)c34)cc2)CC1,inactive
11,CC(C)CN(C[C@H](O)[C@H](Cc1ccccc1)NC(=O)O[C@H]1CCOC1)S(=O)(=O)c1ccc(N)cc1,inactive
12,O=C(CC12CC3CC(CC(C3)C1)C2)Nc1cccc2nc(NCCNCCO)ccc12,inactive
13,CC1(C)CC(=O)c2c(C(F)(F)F)nn(-c3ccc(C(N)=O)c(NC4CCC(O)CC4)c3)c2C1 (stereo not given),261 nM (active)
14,Cc1c(C(=O)Nc2ccc(N3C[C@@H](C)O[C@@H](C)C3)nc2)cccc1-c1ccc(OC(F)(F)F)cc1,inactive
15,C[C@@]1(c2cc(-c3cncnc3)c(F)cc2F)CCSC(N)=N1,inactive
16,O=C1NC(=O)C(c2cnc3ccccn23)=C1c1cn2c3c(cccc13)CN(C(=O)N1CCOCC1)CC2,inactive
17,Cc1csc(-c2nnc(Nc3ccc(Oc4ncccc4-c4ccnc(N)n4)cc3)c3ccccc23)c1,inactive
18,COC(=O)[C@H](c1ccccc1Cl)N1CCc2sccc2C1,inactive
19,CC(C)C[C@H](NC(=O)c1cc2ccccc2s1)C(=O)N1CCN(C(=O)[C@H](CO)NS(=O)(=O)c2ccc(Cl)cc2Cl)CC1,inactive
20,CC1C(=O)OC2C(O)C34C5CC(C(C)(C)C)C36C(OC(=O)C6O)OC4(C(=O)O5)C12O (stereo not given),inactive

row,Structure (SMILES),Potency
1,CCC(=O)N1CCN(c2ccc(-n3c(=O)ccc4cnc5ccc(-c6cnc7ccccc7c6)cc5c43)cc2C(F)(F)F)CC1,inactive
2,CCN(CCO)CCCOc1ccc2c(Nc3cc(CC(=O)Nc4cccc(F)c4)[nH]n3)ncnc2c1,inactive
3,CN(C)CC[C@H](CSc1ccccc1)Nc1ccc(S(=O)(=O)NC(=O)c2ccc(N3CCN(Cc4ccccc4-c4ccc(Cl)cc4)CC3)cc2)cc1[N+](=O)[O-],1310 nM (active)
4,CO[C@H]1/C=C\O[C@@]2(C)Oc3c(C)c(O)c4c(O)c(c(C=NN5CCN(C6CCCC6)CC5)c(O)c4c3C2=O)NC(=O)C(C)=CC=C[C@H](C)[C@H](O)[C@@H](C)[C@@H](O)[C@@H](C)[C@H](OC(C)=O)[C@H]1C,inactive
5,CC(C)n1c(C=C[C@H](O)C[C@H](O)CC(=O)O)c(-c2ccc(F)cc2)c2ccccc21,8270 nM (active)
6,Cc1ccc(S(=O)(=O)Nc2nc3ccccc3nc2Nc2ccc3nsnc3c2)cc1,inactive
7,CSc1cccc(Nc2ncc3cc(-c4c(Cl)cccc4Cl)c(=O)n(C)c3n2)c1,3290 nM (active)
8,OCCn1cc(-c2ccc3c(c2)CCC3=NO)c(-c2ccncc2)n1,inactive
9,COc1ccc(-c2ccc3ncc4c(c3c2)n(-c2ccc(N3CCNCC3)c(C(F)(F)F)c2)c(=O)n4C)cn1,414 nM (active)
10,NC(N)=Nc1nc(CSCCC(N)=NS(N)(=O)=O)cs1,inactive
11,COc1cc2ncnc(Nc3cc(Br)c(O)c(Br)c3)c2cc1OC,inactive
12,C[C@@H]1[C@H](O)[C@@H](C)C=CC=CC=CC=CC=CC=CC=C[C@H](O[C@@H]2O[C@H](C)[C@H](O)[C@H](N)[C@@H]2O)C[C@@H]2O[C@](O)(C[C@@H](O)C[C@@H](O)[C@H](O)CC[C@@H](O)C[C@@H](O)CC(=O)O[C@H]1C)C[C@H](O)[C@@H]2C(=O)O,inactive
13,N#CC(=C1Nc2ccccc2S1)c1ccnc(OCc2ccc(CN3CCOCC3)cc2)n1,inactive
14,Nc1ccc(-c2ccc3ncc4ccc(=O)n(-c5cccc(C(F)(F)F)c5)c4c3c2)cn1,928 nM (active)
15,CC1=C(CC(=O)O)c2cc(F)ccc2C1=Cc1ccc(S(C)=O)cc1 (stereo not given),inactive
16,CNC(=O)[C@H](CC1=CN=C2C=CCC=C12)NC(=O)[C@@H](CC(=O)NO)CC(C)C,1470 nM (active)
17,Cc1cccc(-c2[nH]c(C(C)(C)C)nc2-c2ccc3c(c2)OCO3)n1,inactive
18,O=C1Nc2ccc(I)cc2C1=Cc1cc(Br)c(O)c(Br)c1,inactive
19,COc1ccc2c(c1)c(C1=C(c3c[nH]c4ccccc34)C(=O)NC1=O)cn2CCCN(C)C,inactive
20,CCCCn1c(=O)n(Cc2ccccc2F)c(=O)c2[nH]c(Cc3ccc(NC(C)=O)cc3)nc21,inactive
